This is a sample that favours compounds with a hit; in the whole collection about 12% have one here.
G9a inh – G9a (human) methyltransferase inhibition; AID 504332; Potency, µM (series often up to 102 µM), for inactives: at the top dose activity, negative = inhibition, most hits filed as inhibitors; G9a H3K9 monomethylation, AlphaScreen, 2 h; Q96KQ7; hit rate 8.8% among 350,000; further: on the % scale 0 is the no-effect control and ±100 the full control effect; nearly all actives have a fitted effect of over 75% in size
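AlphaScreen read-out: biotin-H3K9 peptide (500 nM) methylation by 20 nM enzyme with 20 uM SAM, 2 h at room temperature after 15 min compound preincubation; anti-monomethyl H3K9 antibody plus donor/acceptor beads, 10 min dark.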
BAZ2B inh – blocks human BAZ2B; Q9UIF8; Potency, µM (highest dose often 114 µM), for inactives: at the top dose activity change, negative = inhibition, actives largely listed as inhibitors; AID 504333; AlphaScreen BAZ2B-H3K14Ac peptide displacement; hit rate 4.4% among 360,000; further: on the % scale 0 is the no-effect control and ±100 the full control effect; nearly all actives have a fitted effect of over 60% in size
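In this displacement format the biotinylated H3(5-23) peptide acetylated at Lys14 serves as ligand at 50 nM, with BAZ2B at 50 nM in PBS pH 7.4 containing 0.01% Tween-20. Donor and acceptor beads are 10 ug/mL final.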
PLK1 PBD inh – PLK1 (human) polo-box domain binding inhibition; Plk1 PBD binding of FITC phosphopeptide, fluorescence polarization; Potency, µM, for the others: max response, negative = inhibition, most hits filed as inhibitors; hit rate 2.8% among 360,000; further: series mostly up to about 57 µM; on the % scale 0 is the no-effect control and ±100 the full control effect; nearly all actives have a fitted effect of over 65% in size
HP1b chromo inh – HP1-beta chromodomain-methylated histone interaction inhibition; P83916; AlphaScreen HP1-beta / biotin-H3K9me3 peptide binding; Potency, µM (doses to about 114 µM), inactives show at the highest dose activity change, negative = inhibition, usual class: inhibitors; hit rate 0.56% among 390,000; AID 540317; further: nearly all actives have a fitted effect of over 70% in size
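Compound inhibition of the preformed complex between 50 nM HP1-beta and 50 nM biotinylated H3K9me3 peptide was read by AlphaScreen. Buffer was PBS pH 7.4 with 0.01% Tween-20. Incubations ran 30 min at room temperature, with 10 ug/mL donor/acceptor beads.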
JMJD2A Tudor inh – blocks the human JMJD2A Tudor domain; Potency, µM (series often up to 114 µM), inactives show top-dose activity change, negative = inhibition, hits mostly inhibitors; AlphaScreen JMJD2A-Tudor / H3K4me3 peptide binding; O75164; hit rate 4.4% among 390,000; further: on the % scale 0 is the no-effect control and ±100 the full control effect; nearly all actives have a fitted effect of over 50% in size
Target sequence (O75164 whole entry, looked up, the tested form may be a part): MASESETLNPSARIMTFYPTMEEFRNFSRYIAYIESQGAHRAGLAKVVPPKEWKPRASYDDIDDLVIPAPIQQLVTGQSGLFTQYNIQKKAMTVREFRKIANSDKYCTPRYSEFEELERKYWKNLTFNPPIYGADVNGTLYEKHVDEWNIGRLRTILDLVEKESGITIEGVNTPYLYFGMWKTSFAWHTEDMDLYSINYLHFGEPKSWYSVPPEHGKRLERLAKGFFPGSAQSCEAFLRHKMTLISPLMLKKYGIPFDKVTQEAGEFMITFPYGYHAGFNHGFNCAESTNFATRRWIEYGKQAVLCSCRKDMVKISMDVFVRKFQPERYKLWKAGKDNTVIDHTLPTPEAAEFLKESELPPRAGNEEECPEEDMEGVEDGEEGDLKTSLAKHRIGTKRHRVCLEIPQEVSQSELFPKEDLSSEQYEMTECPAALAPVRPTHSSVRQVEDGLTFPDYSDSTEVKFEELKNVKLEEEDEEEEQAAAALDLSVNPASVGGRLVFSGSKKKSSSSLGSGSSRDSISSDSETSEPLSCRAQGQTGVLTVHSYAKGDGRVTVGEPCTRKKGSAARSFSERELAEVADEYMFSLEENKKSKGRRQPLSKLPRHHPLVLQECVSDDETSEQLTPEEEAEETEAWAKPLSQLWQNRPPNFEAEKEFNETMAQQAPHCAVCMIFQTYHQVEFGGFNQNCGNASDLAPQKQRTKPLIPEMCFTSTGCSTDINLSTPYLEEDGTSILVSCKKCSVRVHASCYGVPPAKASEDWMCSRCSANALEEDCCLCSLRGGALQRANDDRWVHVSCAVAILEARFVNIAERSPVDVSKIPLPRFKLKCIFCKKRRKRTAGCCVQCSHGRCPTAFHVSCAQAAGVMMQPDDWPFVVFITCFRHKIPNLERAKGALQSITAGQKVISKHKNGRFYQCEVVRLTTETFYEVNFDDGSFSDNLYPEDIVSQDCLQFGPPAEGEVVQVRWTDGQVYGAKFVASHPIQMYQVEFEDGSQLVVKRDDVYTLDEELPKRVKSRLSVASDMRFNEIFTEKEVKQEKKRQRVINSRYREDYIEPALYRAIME
Sfp inh – Sfp phosphopantetheinyl transferase inhibition | Q9F4F7 | Potency, µM, for the others: largest response in the series, negative = inhibition, actives largely listed as inhibitors | AID 1490 | Biochemical Sfp PPTase activity, qHTS | hit rate 3.5% among 310,000;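 further: the enzyme is Sfp with the accession as filed and its product quenches rhodamine fluorescence; 0% = enzyme reaction without inhibitor and -100% = no enzyme wells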
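Fluorescence-quenching assay with 15 nM Sfp, 5 uM rhodamine-CoA and 12.5 uM BHQ-2-labelled ybbR peptide in pH 7.6 Hepes/MgCl2 buffer. Enzyme was pre-incubated with compound for 15 min at room temperature. Rate was taken from the 30-min fluorescence change (525/598 nm).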
The depositor's hits bear a star; [ ] = remark or other dose. The call rests on the fitted dose curve; in most records, active means well fitted curve in the direction sought with a large enough effect; inconclusive means small, poorly fitted or top-dose-only effect, or another doubt; inactive means no such curve, though single readings can be large; an effect the other way counts as inactive or inconclusive. Potency means the concentration at half of the fitted maximal effect.

COc1ccc(N2CCN(c3nc4c(C)cccn4c(=O)c3/C=C(\C#N)C(N)=O)CC2)cc1 was read as G9a inh 31.6µM*, BAZ2B inh 35.5µM*, PLK1 PBD inh 0.2%, HP1b chromo inh -9.7%, JMJD2A Tudor inh inconclusive and Sfp inh -16.2%.
Cc1c(NC(=O)C(C)OC(=O)c2c3c(nc4ccccc24)CCC3)c(=O)n(-c2ccccc2)n1C (stereo not given) was read as G9a inh 50.1µM*, BAZ2B inh 50.1µM*, PLK1 PBD inh -18.7%, HP1b chromo inh 8.9%, JMJD2A Tudor inh inconclusive and Sfp inh 15.2%.
For O=S(=O)(CCCc1ccccc1)c1ncn[nH]1 the results were G9a inh -7.7%, BAZ2B inh 5.7%, PLK1 PBD inh -10.5%, HP1b chromo inh 9.7%, JMJD2A Tudor inh -32.4% and Sfp inh 3.6%.
Screening CCCN1C(=O)/C(=C/c2ccc(C)o2)SC1=Nc1ccc(OCC)cc1 returned G9a inh inconclusive, BAZ2B inh inconclusive, PLK1 PBD inh -8.5%, HP1b chromo inh -14.3%, JMJD2A Tudor inh inconclusive and Sfp inh 7.94µM*.
CCCc1cc(=O)[nH]c(SCC(=O)NC(=O)NC2CCCC2)n1 was read as G9a inh 20.3%[12.7 µM], BAZ2B inh 2.8%, PLK1 PBD inh 2.3%, HP1b chromo inh 34.6% and JMJD2A Tudor inh -9.8%.
For Cc1ccc(OCC(=O)c2c(N)n(C)c(=O)n(C)c2=O)c([N+](=O)[O-])n1 the results were G9a inh 59.9%[12.7 µM], BAZ2B inh 25.1µM*, PLK1 PBD inh inconclusive, HP1b chromo inh 20µM* and JMJD2A Tudor inh inconclusive.
`Cc1ccccc1OCC(=O)NNC(=O)c1ccoc1C` gave G9a inh inconclusive, BAZ2B inh 8.7%, PLK1 PBD inh -5.1%, HP1b chromo inh 12.3% and JMJD2A Tudor inh -7.9%.
O=C(O)c1ccc(-c2ccc(-c3ccccc3)cc2)s1 was read as G9a inh inconclusive, BAZ2B inh 50.1µM* and Sfp inh 4.4%.
CC(=O)Nc1cccc(-c2nc3ccccc3c(=O)o2)c1 was read as G9a inh 11.2µM*, BAZ2B inh 0.9%, PLK1 PBD inh -8.9%, HP1b chromo inh 58.5%, JMJD2A Tudor inh -8.7% and Sfp inh 18.7%.
`CC(C)c1ccc(NC(=O)Cn2cc(S(=O)(=O)N3CCN(c4ccccc4F)CC3)c3ccccc3c2=O)cc1` gave G9a inh -9.1%[59 µM], BAZ2B inh -8.2%, HP1b chromo inh 3.2% and JMJD2A Tudor inh -21.2%.
Screening Cc1ccc(Sc2ccc(C(=O)N(C)C)cc2[N+](=O)[O-])cc1 returned G9a inh inconclusive, BAZ2B inh -37.3%, PLK1 PBD inh -4.9%, HP1b chromo inh 3.9%, JMJD2A Tudor inh -35.7% and Sfp inh -5.4%.
`CCOC(=O)COc1ccc(C2CC(C)=NN2c2ccccc2)cc1` (stereo not given) gave G9a inh inconclusive, BAZ2B inh -30.6%, PLK1 PBD inh 6.3%, HP1b chromo inh 32.9%, JMJD2A Tudor inh -34.5% and Sfp inh 3.4%.
Cc1c2c(c(C)n1C)C(C(=O)NC1CCCCC1)N(Cc1ccccc1)C2=O (stereo not given) was read as G9a inh 50.1µM*, PLK1 PBD inh -19.3%, HP1b chromo inh 11.9%, JMJD2A Tudor inh -10.4% and Sfp inh 12.6%.
`CCC(C)[C@@H](N)C(=O)N/N=C/c1cccc2nccnc12` (stereo not given in full) gave G9a inh -42.1%, BAZ2B inh 79.4µM*, PLK1 PBD inh -7.3%, HP1b chromo inh 22.5%, JMJD2A Tudor inh 50.1µM* and Sfp inh inconclusive.
`O=C(c1csnn1)N1CCC2(CC1)CN(C(c1ccccc1)c1ccccc1)C2` gave G9a inh -8.4%[12.7 µM] and Sfp inh 2.5%.
For O=C(O)CSc1nc2ccccc2n1Cc1ccccc1 the results were G9a inh 6.4%, BAZ2B inh 4.4%, PLK1 PBD inh inconclusive, HP1b chromo inh -2.3%, JMJD2A Tudor inh 89.1µM* and Sfp inh 23.5%.
O=C(COc1ccc(/C=N/NS(=O)(=O)c2ccccc2)cc1)N1CCOCC1 was read as G9a inh 39.8µM*, BAZ2B inh 1.0%, PLK1 PBD inh -11.4%, HP1b chromo inh 11.5%, JMJD2A Tudor inh 1.4% and Sfp inh -12.5%.
For O=C(Nc1cccc(F)c1)N1CC[C@@]2(CCCN(C(=O)c3ccncc3)C2)C1 the results were G9a inh -29.3%[12.7 µM] and Sfp inh 13.6%.
For O=C(Cn1nc(-c2ccco2)ccc1=O)Nc1ccc(Br)cc1 the results were G9a inh 25.1µM*, BAZ2B inh inconclusive, PLK1 PBD inh 21.2µM*, HP1b chromo inh inconclusive, JMJD2A Tudor inh -27.2% and Sfp inh 50.1µM*.
Screening CCOC(=O)CNC(=O)c1c2c(nc3ccccc13)CCCC2 returned BAZ2B inh -1.0%, PLK1 PBD inh -1.9%, HP1b chromo inh 21.5%, JMJD2A Tudor inh -6.2% and Sfp inh 11.2%.
Screening CCOc1ccc(C2c3c(oc4ccc(C)cc4c3=O)C(=O)N2Cc2ccc3c(c2)OCO3)cc1OC (stereo not given) returned G9a inh inconclusive, BAZ2B inh 32.2%, HP1b chromo inh 82.7% and JMJD2A Tudor inh -22.3%.
Screening O=C(c1cccc(F)c1)N1CCC[C@@]2(CCN(C(c3ccccc3)c3ccccc3)C2)C1 returned G9a inh 9.6%[12.7 µM] and Sfp inh 3.2%.
Screening O=C(NC(=S)Nc1nc2ccccc2s1)c1ccco1 returned G9a inh inconclusive, BAZ2B inh 3.7%, PLK1 PBD inh -10.2%, HP1b chromo inh 5.4%, JMJD2A Tudor inh -16.0% and Sfp inh inconclusive.
CCCCOc1ccc(C(=O)NC(=S)Nc2ccc(CN3CCOCC3)cc2)cc1 was read as G9a inh -5.3%, BAZ2B inh 5.0%, PLK1 PBD inh -3.3%, HP1b chromo inh 15.1%, JMJD2A Tudor inh -13.8% and Sfp inh 4.9%.
For O=C(c1cnccn1)N1CCC2(CCN(Cc3ccccc3)CC2)CC1 the results were G9a inh -0.1%[12.7 µM] and Sfp inh 15.0%.
For CCOc1cc(C2C(C#N)=C(N)Oc3cc(N)ccc32)ccc1O (stereo not given) the results were BAZ2B inh -6.0%, PLK1 PBD inh 3.9%, HP1b chromo inh 6.5%, JMJD2A Tudor inh -17.7% and Sfp inh -20.0%.
O=C(NNC(=O)c1cc2cc(Br)ccc2oc1=O)c1ccc(O)cc1O was read as G9a inh -3.0%, BAZ2B inh 11.2µM*, PLK1 PBD inh inconclusive, HP1b chromo inh -0.1%, JMJD2A Tudor inh inconclusive and Sfp inh -24.7%.
`COC(=O)N/N=C/c1ccc(-c2ccc(Cl)cc2Cl)o1` gave G9a inh 14.5%[12.7 µM], BAZ2B inh -8.1%, PLK1 PBD inh -1.7%, HP1b chromo inh 21.5%, JMJD2A Tudor inh -18.2% and Sfp inh -2.1%.
